Results from PubChem BioAssay AID1159580 (chemical genetic matrix, 2015).
Values joined by “and” are separate entries in the source; they are usually repeats but may differ in a detail not shown here. Equal values may be shown once. The campaign covered roughly 5,500 compounds. About 2,000 (36%) were called active. Roughly 18% stayed inconclusive and do not appear here. The list shows a part of the results. Values without a mark were called inactive. Rule as the data show it: active = normalized growth mostly below about 0.91 (no sharp cut-off); inconclusive = no clear call, values can overlap the other calls; inactive = mostly above about 0.92.

Test: chemical genetic growth profiling, strain panel (AID 1159580);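 also: tested at 20 µM; growth read once vehicle control cultures reached saturation at 30 °C; 1 = growth at the plate median or of vehicle wells; lower values mean less growth of the strain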
Conditions: growth OD

**Q.** What does the source list for `NC1(C(=O)O)CCC1`?
**A.** normalized growth (S. cerevisiae deletion strains, locus YAL013W, strain DEP1, stronger effect = lower value): 0.911; normalized growth (S. cerevisiae deletion strains, locus YBR021W, strain FUR4, stronger effect = lower value): 0.992; normalized growth (S. cerevisiae deletion strains, locus YBR229C, strain ROT2, stronger effect = lower value): 1.01; normalized growth (S. cerevisiae deletion strains, locus YCL029C, strain bik1, stronger effect = lower value): 0.997; normalized growth (S. cerevisiae deletion strains, locus YDL035C, strain GPR1, stronger effect = lower value): 0.956; normalized growth (S. cerevisiae deletion strains, locus YDL074C, strain BRE1, stronger effect = lower value): 0.836; normalized growth (S. cerevisiae deletion strains, locus YDL101C, strain DUN1, stronger effect = lower value): 0.992; normalized growth (S. cerevisiae deletion strains, locus YDL134C, strain PPH21, stronger effect = lower value): 1.01; normalized growth (S. cerevisiae deletion strains, locus YDL185W, strain tfp1, stronger effect = lower value): 0.974; normalized growth (S. cerevisiae deletion strains, locus YDL192W, strain arf1, stronger effect = lower value): 0.974; normalized growth (S. cerevisiae deletion strains, locus YDR101C, strain arx1, stronger effect = lower value): 0.966; normalized growth (S. cerevisiae deletion strains, locus YDR150W, strain NUM1, stronger effect = lower value): 1; normalized growth (S. cerevisiae deletion strains, locus YDR162C, strain NBP2, stronger effect = lower value): 0.99; normalized growth (S. cerevisiae deletion strains, locus YDR318W, strain mcm21, stronger effect = lower value): 0.963; normalized growth (S. cerevisiae deletion strains, locus YDR388W, stronger effect = lower value): 0.988; normalized growth (S. cerevisiae deletion strains, locus YDR502C, strain sam2, stronger effect = lower value): 0.936; normalized growth (S. cerevisiae deletion strains, locus YEL061C, strain CIN8, stronger effect = lower value): 1; normalized growth (S. cerevisiae deletion strains, locus YER110C, stronger effect = lower value): 0.959; normalized growth (S. cerevisiae deletion strains, locus YER155C, strain BEM2, stronger effect = lower value): 1.03; normalized growth (S. cerevisiae deletion strains, locus YER167W, strain BCK2, stronger effect = lower value): 0.952; normalized growth (S. cerevisiae deletion strains, locus YGL078C, strain dbp3, stronger effect = lower value): 0.996; normalized growth (S. cerevisiae deletion strains, locus YGL086W, strain mad1, stronger effect = lower value): 0.955; normalized growth (S. cerevisiae deletion strains, locus YGL248W, strain PDE1, stronger effect = lower value): 1.01; normalized growth (S. cerevisiae deletion strains, locus YGR078C, strain PAC10, stronger effect = lower value): 0.868; normalized growth (S. cerevisiae deletion strains, locus YGR135W, strain pre9, stronger effect = lower value): 0.915; normalized growth (S. cerevisiae deletion strains, locus YGR229C, strain SMI1, stronger effect = lower value): 0.717 (active); normalized growth (S. cerevisiae deletion strains, locus YGR252W, strain gcn5, stronger effect = lower value): 0.894; normalized growth (S. cerevisiae deletion strains, locus YHR030C, strain SLT2, stronger effect = lower value): 0.996 and 1; normalized growth (S. cerevisiae deletion strains, locus YHR079C, strain IRE1 (second series), stronger effect = lower value): 0.982; normalized growth (S. cerevisiae deletion strains, locus YHR079C, strain IRE1, stronger effect = lower value): 1.01; normalized growth (S. cerevisiae deletion strains, locus YHR094C, strain hxt1, stronger effect = lower value): 0.992; normalized growth (S. cerevisiae deletion strains, locus YHR129C, strain ARP1, stronger effect = lower value): 0.971; normalized growth (S. cerevisiae deletion strains, locus YHR200W, strain rpn10, stronger effect = lower value): 0.968; normalized growth (S. cerevisiae deletion strains, locus YIL066C, strain RNR3, stronger effect = lower value): 0.966; normalized growth (S. cerevisiae deletion strains, locus YIL073C, strain SPO22, stronger effect = lower value): 0.895; normalized growth (S. cerevisiae deletion strains, locus YIL125W, strain kgd1, stronger effect = lower value): 0.996; normalized growth (S. cerevisiae deletion strains, locus YIR030C, strain dcg1, stronger effect = lower value): 0.988; normalized growth (S. cerevisiae deletion strains, locus YJL095W, strain BCK1, stronger effect = lower value): 0.88 and 0.998; normalized growth (S. cerevisiae deletion strains, locus YJL134W, strain LCB3, stronger effect = lower value): 0.997; normalized growth (S. cerevisiae deletion strains, locus YJL168C, strain set2, stronger effect = lower value): 0.978; normalized growth (S. cerevisiae deletion strains, locus YJL187C, strain SWE1 (second series), stronger effect = lower value): 0.997; normalized growth (S. cerevisiae deletion strains, locus YJR043C, strain POL32, stronger effect = lower value): 0.83 (active); normalized growth (S. cerevisiae deletion strains, locus YJR066W, strain TOR1, stronger effect = lower value): 0.932; normalized growth (S. cerevisiae deletion strains, locus YJR075W, strain HOC1, stronger effect = lower value): 0.891; normalized growth (S. cerevisiae deletion strains, locus YKL009W, strain mrt4, stronger effect = lower value): 0.98; normalized growth (S. cerevisiae deletion strains, locus YKL068W, stronger effect = lower value): 0.996; normalized growth (S. cerevisiae deletion strains, locus YKL085W, strain MDH1 (second series), stronger effect = lower value): 1.01; normalized growth (S. cerevisiae deletion strains, locus YKL085W, strain MDH1, stronger effect = lower value): 1.01; normalized growth (S. cerevisiae deletion strains, locus YKL190W, strain CNB1, stronger effect = lower value): 0.981; normalized growth (S. cerevisiae deletion strains, locus YKR001C, strain vps1, stronger effect = lower value): 0.92; normalized growth (S. cerevisiae deletion strains, locus YLR039C, strain RIC1, stronger effect = lower value): 0.991; normalized growth (S. cerevisiae deletion strains, locus YLR058C, strain SHM2, stronger effect = lower value): 1.01; normalized growth (S. cerevisiae deletion strains, locus YLR102C, strain apc9, stronger effect = lower value): 0.986; normalized growth (S. cerevisiae deletion strains, locus YLR113W, strain HOG1, stronger effect = lower value): 0.996; normalized growth (S. cerevisiae deletion strains, locus YLR262C, strain YPT6, stronger effect = lower value): 1.1; normalized growth (S. cerevisiae deletion strains, locus YLR268W, strain sec22, stronger effect = lower value): 0.951; normalized growth (S. cerevisiae deletion strains, locus YLR330W, strain CHS5, stronger effect = lower value): 1; normalized growth (S. cerevisiae deletion strains, locus YLR342W, strain FKS1 (second series), stronger effect = lower value): 0.955; normalized growth (S. cerevisiae deletion strains, locus YLR371W, strain rom2, stronger effect = lower value): 0.995; normalized growth (S. cerevisiae deletion strains, locus YLR418C, strain cdc73, stronger effect = lower value): 0.732 (active); normalized growth (S. cerevisiae deletion strains, locus YML016C, strain PPZ1, stronger effect = lower value): 0.994; normalized growth (S. cerevisiae deletion strains, locus YML032C, strain rad52, stronger effect = lower value): 0.977; normalized growth (S. cerevisiae deletion strains, locus YML124C, strain tub3, stronger effect = lower value): 0.994; normalized growth (S. cerevisiae deletion strains, locus YMR078C, strain ctf18, stronger effect = lower value): 0.988; normalized growth (S. cerevisiae deletion strains, locus YMR223W, strain ubp8, stronger effect = lower value): 0.935; normalized growth (S. cerevisiae deletion strains, locus YMR263W, strain SAP30, stronger effect = lower value): 0.929; normalized growth (S. cerevisiae deletion strains, locus YMR307W, strain GAS1, stronger effect = lower value): 0.986; normalized growth (S. cerevisiae deletion strains, locus YNL067W, strain RPL9B, stronger effect = lower value): 0.952; normalized growth (S. cerevisiae deletion strains, locus YNL128W, strain TEP1, stronger effect = lower value): 0.986; normalized growth (S. cerevisiae deletion strains, locus YNL153C, strain GIM3, stronger effect = lower value): 0.883; normalized growth (S. cerevisiae deletion strains, locus YNL183C, strain NPR1, stronger effect = lower value): 0.916; normalized growth (S. cerevisiae deletion strains, locus YNL233W, strain BNI4, stronger effect = lower value): 0.92; normalized growth (S. cerevisiae deletion strains, locus YNL250W, strain rad50, stronger effect = lower value): 0.948; normalized growth (S. cerevisiae deletion strains, locus YNL271C, strain bni1, stronger effect = lower value): 0.966; normalized growth (S. cerevisiae deletion strains, locus YNL298W, strain CLA4, stronger effect = lower value): 0.981; normalized growth (S. cerevisiae deletion strains, locus YNL307C, strain MCK1, stronger effect = lower value): 0.894 (active); normalized growth (S. cerevisiae deletion strains, locus YNL322C, strain KRE1, stronger effect = lower value): 0.997; normalized growth (S. cerevisiae deletion strains, locus YNR052C, strain pop2, stronger effect = lower value): 0.999; normalized growth (S. cerevisiae deletion strains, locus YOL006C, strain TOP1, stronger effect = lower value): 0.934; normalized growth (S. cerevisiae deletion strains, locus YOL012C, strain htz1): 1.73; normalized growth (S. cerevisiae deletion strains, locus YOL147C, strain pex11, stronger effect = lower value): 0.99; normalized growth (S. cerevisiae deletion strains, locus YOR061W, strain CKA2, stronger effect = lower value): 1; normalized growth (S. cerevisiae deletion strains, locus YOR069W, strain VPS5, stronger effect = lower value): 1; normalized growth (S. cerevisiae deletion strains, locus YOR136W, strain idh2, stronger effect = lower value): 0.973; normalized growth (S. cerevisiae deletion strains, locus YOR144C, strain elg1, stronger effect = lower value): 0.994; normalized growth (S. cerevisiae deletion strains, locus YOR184W, strain ser1, stronger effect = lower value): 0.875; normalized growth (S. cerevisiae deletion strains, locus YOR231W, strain MKK1, stronger effect = lower value): 0.989; normalized growth (S. cerevisiae deletion strains, locus YOR316C, strain cot1, stronger effect = lower value): 0.987; normalized growth (S. cerevisiae deletion strains, locus YPL055C, strain LGE1, stronger effect = lower value): 0.876; normalized growth (S. cerevisiae deletion strains, locus YPL241C, strain CIN2, stronger effect = lower value): 0.998; normalized growth (S. cerevisiae deletion strains, locus YPL256C, strain CLN2, stronger effect = lower value): 0.995; normalized growth (S. cerevisiae deletion strains, locus YPR119W, strain clb2, stronger effect = lower value): 0.999; normalized growth (S. cerevisiae deletion strains, locus YPR141C, strain kar3, stronger effect = lower value): 0.981; normalized growth (S. cerevisiae deletion strains, locus YPR163C, strain tif3, stronger effect = lower value): 0.996; normalized growth (S. cerevisiae deletion strains, locus YPR167C, strain met16, stronger effect = lower value): 0.992; normalized growth (S. cerevisiae deletion strains, strain wtn01, stronger effect = lower value): 0.927; normalized growth (S. cerevisiae strains, strain wild type, stronger effect = lower value): 0.925
